Source: PubChem (several laboratories)
Sampled rows, rich in hits. Any-hit rate of the full collection: about 11%.
Ins promoter up – MIN6 insulin promoter up-regulation. z-score at 5 µM. AID 1625. MIN6 insulin promoter-GFP reporter, high-content imaging; active compounds read high. 190,000 compounds, 0.3% hits;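 active means z-score above 3 at 5 µM with at least 500 cells counted in the well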
Autophagy mod – alters autophagy in cells; MEF GFP-LC3 puncta imaging; test concentration mostly 10 µM; calls only at 10 µM (by protocol); AID 463193; 190,000 compounds, 0.98% hits;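 active means percentage of spot-positive cells more than 3 SD above its plate mean, without a fluorescence outlier flag or 80% toxicity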;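 further: spot-positive cell cutoff set from DMSO-treated cells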
L major viab – reduces viability of Leishmania major promastigotes; resazurin fluorescence viability; AID 1063; 200,000 compounds, 9% hits; inhibition, % at 10 µM; in the data active means inhibition above about 50%;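 further: promastigotes grown with compound for 44 hours at 28 °C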
INS promoter inh – TRM-6 insulin promoter activity inhibition; TRM-6 cells (human fetal islet line), insulin promoter-eGFP reporter, imaging; reporter expression induced with tamoxifen; inhibition, % at 2 µM; 130,000 compounds, 0.9% hits;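 active means inhibition above the mean plus 3 SD, with well images judged a real hit on visual review, cut at about 60% in these data, passing the limit was not always enough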
WT yeast gro inh – growth inhibition of WT yeast, mitochondrial fusion screen; mitochondrial fusion phenotypic screen, WT strain; inhibition, % at 10 µM; 190,000 compounds, 2.1% hits; AID 1362; in the data active means inhibition above about 58%; tested in S. cerevisiae
* hit, by the source's call; i = inactive; ? = inconclusive; . = not tested or not shown; + = active, no number.

SMILES	Ins promoter up	Autophagy mod	L major viab	INS promoter inh	WT yeast gro inh
CCCC[C@@H]1CNC(=S)N1CC1CCCCC1	-0.98	.	.	.	.
CC(C)NC(=O)CSc1nnc(-c2ccc3ncccc3c2)n1C	0.06	.	.	.	.
O=C(CNC(=S)N(CCCN1CCOCC1)Cc1cccs1)NC1CCCCC1	-1.2	i	-0.3	.	-3.1
Nc1ccccc1NC1CCCCC1	0.15	i	53.7*	-17.6	32.0
CCNc1nc(CC)nc2c1oc1ccccc12	.	i	56.6*	.	18.7
Cc1cc(C)c(-c2csc(NC(=O)c3cc([N+](=O)[O-])ccc3N3CCOCC3)n2)c(C)c1	-2.21	i	79.3*	-18.9	18.1
O=C(Cn1c(=O)oc2cc(S(=O)(=O)N3CCCC3)ccc21)NC1CCCc2ccccc21 (stereo not drawn)	-0.3	i	100.3*	.	13.7
CCCCOc1ccc(C(=O)Nc2ccc(N3CCN(C(C)=O)CC3)cc2)cc1	-0.13	i	-4.0	10.3	-1.6
Cc1ccc(C)c(S(=O)(=O)N2C(=S)NC(=O)C2C(C)C)c1 (stereo not drawn)	-0.01	i	-4.5	80.0*	-0.3
CSc1nc(N2CCN(CCO)CC2)c2sc3nc(-c4ccco4)c4c(c3c2n1)CCC4	0.74	.	.	.	93.2*
Cc1cccc(C(=O)NCCc2ccc(S(N)(=O)=O)cc2)c1[N+](=O)[O-]	-0.47	i	87.4*	21.4	-0.9
N#CCCN1CCn2c1nc1ccccc12	0.18	i	2.5	-7.1	-3.4
COc1ccc(C2CC(=O)c3cnc(NC(=O)c4ccccc4)nc3C2)c(OC)c1 (stereo not drawn)	0.36	i	38.9	18.2	-2.8
CC1Cc2ccccc2N1C(=S)NC(=O)c1ccc(Cl)cc1Cl (stereo not drawn)	-0.11	i	-3.5	8.8	59.8*
CCN1CCN(CCCN(Cc2ccco2)C(=S)Nc2ccc(C)c(Cl)c2)CC1	-0.21	i	47.0	.	-3.2
Cc1cc(OC(=O)c2ccc(S(=O)(=O)N3CCOCC3)cc2)c([N+](=O)[O-])c(=O)[nH]1	-1.36	i	-1.0	31.7	13.7
Cc1ccc2[nH]c(O)c(N=NC(=O)C(C)n3cnc4ccccc4c3=O)c2c1 (stereo not drawn)	0.26	i	43.8	3.5	-2.7
COc1ccc(C(C)=O)cc1CN1CCCCC1	0.17	i	-1.9	46.0	-7.9
NC(=O)c1ccsc1NC(=O)c1ccc(S(=O)(=O)N2CCCC2)cc1	0.07	i	56.0*	-18.2	-8.3
Cc1cc(Cl)ccc1OCC(O)CN1C(C)CCCC1C (stereo not drawn)	-0.68	i	91.0*	.	10.8
COc1cccc(C2N(c3ccccc3)CCN2c2ccccc2)c1OC	-0.08	i	5.0	.	-5.5
O=C(COc1ccc2ccccc2c1CN1CCOCC1)N1CCc2ccccc21	-0.51	i	59.7*	.	7.4
OCCC1CN(Cc2cccnc2)CCN1CCc1ccccc1 (stereo not drawn)	0.31	i	9.3	.	10.2
Cc1cc(C)c(S(=O)(=O)Nc2ccc(-c3cn4ccccc4n3)cc2)c(C)c1	0.34	i	60.8*	10.0	22.1
COc1ccc(OC)c(NC(=S)N2CCN(Cc3ccccc3)CC2)c1	0.18	i	-7.9	.	15.6
SMILES	Ins promoter up	Autophagy mod	L major viab	INS promoter inh	WT yeast gro inh
Cc1cccc2nc(COc3ccc4ccccc4c3Br)cn12	-1.67	.	.	.	.
O=[N+]([O-])c1cc(S(=O)(=O)N2CCCC2)ccc1N/N=C/c1cccnc1	-0.12	i	60.4*	51.7	-11.3
CCOc1cc2c3c(c1)C1(C(=O)N3C(C)(C)CC2C)C(C#N)=C(N)N2C(=C1C#N)Nc1ccccc12 (stereo not drawn)	0.16	i	66.4*	7.4	19.1
CC(C)OC(=O)c1c(NC(=O)CCn2nnc3ccccc32)sc2c1CCCC2	0.19	i	28.0	.	-16.5
O=C(/C=C1\SC(=O)N(CC(=O)Nc2ccc(Cl)cc2)C1=O)Nc1ccc(F)cc1	0.97	i	22.3	48.0	1.7
CCOC(=O)C1CCCN(Cc2ccc(O)c(OC)c2)C1 (stereo not drawn)	-0.19	i	-2.4	35.7	17.7
Cc1cc(NC(=O)CSc2nnc(-c3ccc4c(c3)OCCO4)o2)no1	0.37	i	-5.0	-300.0	-0.3
CNC(=S)N=Nc1c(O)[nH]c2ccccc12	0.36	i	5.8	-8.3	-10.6
CCC(CC)NC(=O)Cc1ccc(F)cc1	.	i	-3.4	.	-2.0
CC(C)Nc1nnc(SCC(=O)Nc2ccc3c(c2)C(=O)c2ccccc2C3=O)s1	-0.17	i	96.6*	-3.7	42.1
CC(C)Cn1c(C(C)C)nc([N+](=O)[O-])c1Sc1ccc(Cl)cn1	.	i	41.3	.	-3.0
CC(=O)C1=C(C)NC(SCC(=O)c2ccc(Cl)c(Cl)c2)=C(C#N)C1c1ccco1 (stereo not drawn)	.	+	77.8*	.	.
O=C(Cn1nc(-c2ccccc2Cl)ccc1=O)Nc1ccccc1-c1ccccc1	0.54	i	2.1	-58.3	67.2*
C=CCSc1nc(C)c(CCCC)c(=O)[nH]1	.	i	-1.4	.	-6.7
CCOC(=O)c1ccc(NC(=S)N(CCCN2CCCC2)Cc2ccco2)cc1	0.05	i	80.4*	33.3	-8.5
CCN1C(=O)C(CC(=O)Nc2ccc(OC)cc2)N(Cc2cccnc2)C1=S (stereo not drawn)	.	i	-3.5	-15.6	.
COc1cc2[nH]c(=O)n(C3CCCCC3)c(=O)c2cc1OC	-0.77	i	50.2*	21.4	28.9
Cc1ccc2nc(NCCCN3CCOCC3)c(C=NCCCN3CCOCC3)c(=O)n2c1	-0.32	i	78.7*	18.4	11.0
CCN(CC)S(=O)(=O)c1ccc(N2CCOCC2)c(NC(=O)Cc2ccc(Cl)cc2)c1	-1.12	i	50.1*	.	13.9
COc1ccc(C(=O)c2ccc(OC)c3cccc(O)c23)cc1OC	0.86	i	3.2	-10.0	-7.5
Cc1sc2ncnc(N/N=C/c3ccc(O)cc3)c2c1C	0.26	i	21.3	.	-2.1
O=S(=O)(c1ccc(NC(=S)NCCc2ccccc2)cc1)N1CCOCC1	?	i	68.8*	-15.8	7.3
COc1ccc(/C=C\c2nc(=O)c3ccccc3o2)cc1	-1.16	i	84.2*	18.8	50.1
COc1ccc(N(CC(=O)Nc2ccc3c(c2)OCO3)S(=O)(=O)c2ccccc2)cc1OC	-0.63	.	.	.	.
COc1ccc(-c2nc3ccccc3n2Cc2ccc(C)cc2)cc1	-0.41	i	82.5*	24.3	41.8
O=C(NC1CCCC1)C(c1ccncc1)N(Cc1ccco1)C(=O)c1ccc(-c2ccccc2)[nH]1 (stereo not drawn)	-0.48	i	93.9*	-53.9	-23.2
COc1ccc(OC)c(S(=O)(=O)N(C)CC(=O)Nc2ccc3c(c2)OCO3)c1	-0.16	i	5.0	15.8	-13.0
CCOc1ccc(C(=O)N2CCCC2)cc1	0.06	i	-2.4	38.5	-14.8
COC(=O)c1ccc2c(c1)N(Cc1cc(C)ccc1C)C(=O)c1ccccc1S2=O (stereo not drawn)	1.32	i	-4.2	15.0	4.8
O=C(COC(=O)c1ccc(N2CCCC2=O)cc1)NCc1ccco1	.	i	-7.0	.	-3.1
